# Screening data from PubChem BioAssay.
# A selection: hits, their analogues and other compounds. The true share with any hit is near 9.2%.
# HTT cytoprotect – protects HTT-Q103 PC12 cells, measured by ATP. PC12 HTT-Q103 induced, cytoprotection, ATP luminescence, 40 h. Potency, µM (titrated, usually from 56.4 µM), inactives show cytoprotection (ATP increase), actives largely listed as activators. 230,000 tested, 0.14% active; active means well fitted curve in the direction sought with a large enough effect; inconclusive means small, poorly fitted or top-dose-only effect, or another doubt; inactive means no such curve, though single readings can be large; an effect the other way counts as inactive or inconclusive; further: % of control where 0% means no effect; nearly all actives have a fitted effect of over 45% in size
#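 PC12 cells with ecdysone-inducible HTT exon 1 Q103-GFP, induced with 100 nM tebufenozide and co-treated with library compounds in a dose series (1536-well, 1500 cells/well). Cytoprotection read as ATP content by ATPlite luminescence.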
# ALDH1A1 block – blocks purified human ALDH1A1 activity | P00352 | Purified ALDH1A1, NADH fluorescence, propionaldehyde substrate | Potency, µM (doses to about 75.3 µM), inactives show at the top dose activity, negative = inhibition, hits mostly inhibitors | 220,000 tested, 7.3% active;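 further: plate controls were no enzyme wells and a reference inhibitor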
# HPGD inh – HPGD (human) dehydrogenase inhibition. P15428. purified HPGD, NADH fluorescence kinetic, PGE2 substrate. Potency, µM, inactives show top-dose activity change, negative = inhibition, most hits filed as inhibitors. 150,000 tested, 4.3% active. AID 894; further: on the % scale 0 is the no-effect control and ±100 the full control effect
#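 NADH formation kinetics: reaction with 30 uM PGE2 and 1 mM NAD+ (final), 20 nM enzyme, Tris-HCl pH 8 with Tween 20, after 15 min compound preincubation at room temperature. Fluorescence change, last versus first of five reads.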
# HttQ103 aggreg – reduces HttQ103-GFP aggregates in PC12 cells | PC12 HttQ103-GFP aggregates, Acumen cytometry, 40 h | Potency, µM (series often up to 46.1 µM), for inactives: at the top dose activity change, negative = inhibition, usual class: inhibitors | 220,000 tested, 1.1% active | AID 1688; active means well fitted curve in the direction sought with a large enough effect; inconclusive means small, poorly fitted or top-dose-only effect, or another doubt; inactive means no such curve, though single readings can be large; an effect the other way counts as inactive or inconclusive; further: on the % scale 0 is the no-effect control and ±100 the full control effect; nearly all actives have a fitted effect of over 60% in size
#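 Huntingtin Q103 exon 1–GFP aggregates in induced PC12 cells (100 nM tebufenozide) were quantified by cytometry from lysates, with compounds dosed in titration.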
# Lamin A splicing – modulators of lamin A splicing; HeLa LMNA splicing GFP/RFP minigene ratio, 48 h; Potency, µM (doses to about 46.1 µM), inactives show top-dose ratio change, negative = inhibition, actives largely listed as inhibitors; 200,000 tested, 0.01% active; AID 1487; active means well fitted inhibition curve with a large enough effect in the signal ratio, with a control signal flat, not every such curve was filed as active; inconclusive means small, poorly fitted or top-dose-only effect, or effect the other way, or a change in a side signal; the % refers to the signal ratio; further: on the % scale 0 is the no-effect control and ±100 the full control effect
#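 Read-out is the ratio of GFP to DsRed2 object intensity, acquired by 488 nm laser-scanning cytometry on HeLa lamin A-EGFP minigene reporter cells. Compound incubation 48 hrs at 37 °C in Opti-MEM with 2% FBS; DMSO 0.5% final.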
# JMJD2E inh – blocks human JMJD2E demethylase activity. 230,000 tested, 1.6% active. JMJD2E catalytic domain, FDH-coupled NADH fluorescence (FDH is formaldehyde dehydrogenase). Potency, µM (doses to about 57.1 µM), inactives show top-dose activity change, negative = inhibition, hits mostly inhibitors. B2RXH2;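 further: 0% = wells with enzyme and -100% = buffer wells without enzyme; nearly all actives have a fitted effect of over 50% in size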
# Target sequence (B2RXH2 1-337 limits assumed): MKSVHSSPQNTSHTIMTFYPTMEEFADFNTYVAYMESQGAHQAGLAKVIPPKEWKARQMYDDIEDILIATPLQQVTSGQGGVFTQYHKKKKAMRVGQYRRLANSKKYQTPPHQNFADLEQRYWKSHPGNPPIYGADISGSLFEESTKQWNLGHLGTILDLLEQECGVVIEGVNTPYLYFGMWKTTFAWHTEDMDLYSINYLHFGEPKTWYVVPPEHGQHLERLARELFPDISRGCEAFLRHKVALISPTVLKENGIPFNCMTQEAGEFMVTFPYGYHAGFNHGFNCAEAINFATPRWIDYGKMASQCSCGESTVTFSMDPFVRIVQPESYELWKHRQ
# * hit, by the source's call; ? = inconclusive; . = not tested or not shown; ! = a repeat was not active; [ ] = remark or other dose. Unless noted, the call rests on the fitted dose curve; in most records, active means well fitted inhibition curve with a large enough effect (not every such curve was filed as active); inconclusive means small, poorly fitted or top-dose-only effect, or another doubt; inactive means no such curve, though single readings can be large or run the other way. Potency means the concentration at half of the fitted maximal effect.
SMILES,HTT cytoprotect,ALDH1A1 block,HPGD inh,HttQ103 aggreg,Lamin A splicing,JMJD2E inh
O=C1CN(C(=O)c2ccccc2)c2ccccc2N1,-3.7%,-0.4%,-17.4%,?,2.7%,-1.7%
Clc1ccccc1-c1nc(N/N=C/c2cccnc2)c2ccccc2n1,-82.8%,?,14.1µM*,-32.6%,?,1.1%
COC(=O)c1ccc(CSc2nc3ccc(S(=O)(=O)N4CCOCC4)cc3[nH]2)cc1,-2.0%[10 µM],-4.0%,28.2µM*,-0.9%,2.3%,-2.2%
O=C(CN1CCN(c2ccccn2)CC1)NC1CCCC1,-6.9%[10 µM],25.1µM*,-23.1%,.,-8.2%,3.5%
Cc1ccc(/C(O)=C2/C(=O)C(=O)N(CCCn3ccnc3)C2c2ccccn2)cc1 (centres undefined),0.5%,5.6%,0.7%,8.8%,6.4%,6.4%
COc1cccc(NC(=O)CCc2nc3c(C)nn(-c4ccc(C)cc4)c3n(C)c2=O)c1,.,.,.,.,-5.4%[46 µM],.
CCN(C(=O)c1ccccc1)c1ccc([N+](=O)[O-])cc1,.,5.01µM*,-5.3%,-7.9%,5.9%,0.3%
Cc1ccc(S(=O)(=O)NC(=O)c2ccccc2)cc1C(C)C,2.82µM*,1.8%,.,?,22.1%[46 µM],-1.5%
O=C(CSc1nnc(SCc2ccccc2)s1)NNC(=S)Nc1ccccc1,-6.8%[1.9 µM],3.16µM*,10µM*,1.8%,-10.1%,-1.2%
COc1ccccc1N1CCN(C(=O)c2oc3ccc(F)cc3c2C)CC1,-13.1%[10 µM],-2.4%,-0.1%,11.2µM*,?,-2.3%
Cc1cnc(C(=O)N2CCN(S(=O)(=O)c3ccc4ccccc4c3)CC2)cn1,-4.1%,12.6µM*,-16.7%,13.4%,0.2%,-0.7%
CC[C@H](C)C(=O)O[C@H]1CCC=C2C=C[C@H](C)[C@H](CC[C@@H]3C[C@H](O)CC(=O)O3)C21 (some centres undefined),.,-13.2%,-7.7%,.,?,-0.1%
N=C(N)SCCc1ccccn1,-14.8%[10 µM],1.6%[13.5 µM],-5.1%,.,.,.
Cc1cc(O)c2c(c1)C(=O)c1cccc(O)c1C2=O,-13.3%[1.9 µM],12.6µM*!,-5.9%,-0.9%,?,?
CCn1c(/C=C/Nc2ccccc2)[n+](CC)c2ccc(Cl)cc21,.,0.7%,-5.9%,13.3%,10.0%,-12.1%
CN(c1ccccc1)c1nc2ccsc2c(=O)s1,-39.1%,-15.7%,28.2µM*,-17.3%,6.3%,-19.4%
Cc1cccc(NC(=O)CSc2nc(N)cc(N)n2)c1,-8.1%[1.9 µM],6.2%,-12.9%,-15.9%,-2.6%,-2.7%
CC1(C)CC2(CC(c3ccc(F)cc3)c3ccc(O)cc3O2)NC(=S)N1 (centres undefined),10.7%[10 µM],.,.,0.4%[9.22 µM],.,5.7%
NNc1cc([N+](=O)[O-])cc2c1C(=O)N(Cc1ccccc1)S2=O (centres undefined),-44.9%,14.1µM*,.,26.0%,-4.1%[46 µM],-4.2%
CCn1c(=S)[nH]c2scc(-c3cccs3)c2c1=O,-9.9%[10 µM],14.1µM*,.,?,11.8%[46 µM],-2.0%
Cc1cc(C)c(S(=O)(=O)NCC2CCC(C(=O)NCCCN3CCOCC3)CC2)c(C)c1 (centres undefined),-7.9%,4.7%,-0.8%,2.7%,2.0%,1.2%
CCOc1ccc(NC(=S)N/N=C(\C)Cc2ccc(OC)cc2)cc1,?,-3.3%,?,-1.9%,-19.3%,-5.7%
Cc1nc(-c2ccccc2)sc1-c1n[nH]c(=S)n1C,-18.9%,25.1µM*,-28.2%,11.6%,3.3%,?
O=c1oc(-c2ccc(Cl)c(Cl)c2)nn1-c1ccc(C(F)(F)F)cn1,4.6%[10 µM],13.1%,.,4.1%[9.22 µM],.,-21.0%
Cc1ccc(C(=O)Cn2nnc(-c3ccccc3-n3cnnn3)n2)cc1,-19.8%[10 µM],?,-12.0%,9.5%,8.3%,10.1%
COC(=O)c1sc(N)c(C(=O)OC)c1COC(=O)c1c(C)noc1C,-62.2%,-10.6%,17.8µM*,-4.0%,?,-5.3%
Cc1cccc(CNc2ncncc2-c2ccccc2C)c1,13.0%,8.6%,.,.,-13.4%,.
Cc1cc(C)n(CCC(=O)N/N=C/c2c(O)ccc3ccccc23)n1,-66.9%[10 µM],.,.,?,.,0.199µM*
